Laboratory results as given in PubChem BioAssay (Tox21).
Several values for one entry are separate records, joined by “and”; a condition that tells them apart may be missing. Equal entries are not always repeated. Results filed as inconclusive are left out. A call without a number means that no potency is given here. The source holds several records for some structures; these can differ, active in one and inactive in another. Activity calls are given as the source filed them. Unless noted, calls follow the shape of the dose curve; as a rule, active = well fitted curve in the direction sought with a large enough effect in the repeat runs; inconclusive = weak or mixed curves; inactive = no such curve, though single readings can be large; an effect the other way counts as inactive or inconclusive.

Legend:
[1] = qHTS assay for identifying genotoxic compounds that show differential cytotoxicity against isogenic chicken DT40 cell lines with known DNA damage response pathways - Rev3 mutant cell line (AID 743014); also: nearly all actives have a fitted effect of over 55% in size; also: potency is read from the fitted curve at half-maximal effect
[2] = qHTS assay to identify small molecule antagonists of the androgen receptor (AR) signaling pathway - cell viability counter screen (AID 743033; also: nearly all actives have a fitted effect of over 45% in size; also: potency is read from the fitted curve at half-maximal effect)
[3] = qHTS assay to identify small molecule antagonists of the androgen receptor (AR) signaling pathway using the MDA cell line - cell viability counter screen (AID 743041; also: nearly all actives have a fitted effect of over 45% in size)
Procedure, shortened: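 Same-well cytotoxicity was assessed by CellTiter-Fluor in MDA-kb2 AR-luc cells after 16 h of compound treatment under R1881 agonism.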

[4] = qHTS assay to identify small molecule antagonists of the thyroid receptor (TR) signaling pathway (AID 743065); also: nearly all actives have a fitted effect of over 55% in size; also: potency is read from the fitted curve at half-maximal effect
Procedure, shortened: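 GH3.TRE-Luc rat pituitary cells (two TREs driving luciferase) were dosed with compound, then stimulated with 1 nM T3 (final) for 23.5 h at 37 C. ONE-Glo luminescence was the read-out, with CellTiter-Fluor fluorescence as the cytotoxicity counter-screen.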

[5] = tested on: thyroid hormone receptor (rat, GH3 cells); experiment: qHTS assay to identify small molecule agonists of the thyroid receptor (TR) signaling pathway (AID 743066; calls by dose curve)
[6] = molecular target: Estrogen receptor (Homo sapiens) (UniProt P03372); experiment: qHTS assay to identify small molecule antagonists of the estrogen receptor alpha (ER-alpha) signaling pathway (AID 743069; active = well fitted curve in the direction sought with a large enough effect in the signal ratio in the repeat runs, not every such curve was filed as active; the % refers to the signal ratio)
Procedure, shortened: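 Reporter cells (ER-alpha-bla, HEK293 background) are conditioned overnight in stripped-serum medium (2% charcoal-stripped FBS). Compound and 17beta-estradiol exposure runs 18 hr at 37C, 5% CO2.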

[7] = molecular target: Estrogen receptor (Homo sapiens) (UniProt P03372); experiment: qHTS assay to identify small molecule agonists of the estrogen receptor alpha (ER-alpha) signaling pathway (AID 743075; calls by dose curve)
[8] = molecular target: Estrogen receptor (Homo sapiens) (UniProt P03372); experiment: qHTS assay to identify small molecule agonists of the estrogen receptor alpha (ER-alpha) signaling pathway using the BG1 cell line (AID 743079); also: nearly all actives have a fitted effect of over 20% in size; also: potency is read from the fitted curve at half-maximal effect
[9] = qHTS assay to identify small molecule antagonists of the estrogen receptor alpha (ER-alpha) signaling pathway using the BG1 cell line (AID 743080; calls by dose curve;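 also: BG1 cells stimulated with 17beta-estradiol alongside compound; nearly all actives have a fitted effect of over 25% in size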)
Procedure, shortened: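 Quantitative HTS on the Tox21 10K library: BG1 cells with endogenous ER-alpha and ERE-luciferase reporter, 17beta-estradiol stimulation, 21.5 h compound exposure, luminescence endpoint with parallel fluorescence cytotoxicity counter-read.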

[10] = qHTS assay to identify small molecule antagonists of the estrogen receptor alpha (ER-alpha) signaling pathway using the BG1 cell line - cell viability counter screen (AID 743081);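 also: compound given together with 17beta-estradiol as the ER stimulus; nearly all actives have a fitted effect of over 45% in size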
[11] = molecular target: Aromatase (Homo sapiens) (UniProt P11511); experiment: qHTS assay to identify aromatase inhibitors (AID 743083); also: nearly all actives have a fitted effect of over 55% in size; also: potency is read from the fitted curve at half-maximal effect
[12] = qHTS assay for identifying genotoxic compounds that show differential cytotoxicity against isogenic chicken DT40 cell lines with known DNA damage response pathways - wild type cell line (AID 743012); also: nearly all actives have a fitted effect of over 60% in size; also: potency is read from the fitted curve at half-maximal effect
Procedure, shortened: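 Quantitative HTS on parental DT40 cells: 40 h compound treatment at 37 C/5% CO2, with viability then determined by CellTiter-Glo luminescence. Values serve as the DNA repair-proficient reference for differential cytotoxicity.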

[13] = qHTS assay to identify small molecule antagonists of the thyroid receptor (TR) signaling pathway - cell viability counter screen (AID 743064); also: nearly all actives have a fitted effect of over 50% in size
Procedure, shortened: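 GH3.TRE-Luc rat pituitary cells carrying a TRE-luciferase reporter were treated with compound plus 1 nM T3 (final) for 23.5 h at 37 °C. Viability was then read in the same wells by CellTiter-Fluor fluorescence after a further 30 min.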

[14] = qHTS assay to identify small molecule antagonists of the estrogen receptor alpha (ER-alpha) signaling pathway - cell viability counter screen (AID 743074; calls by dose curve;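 also: HEK293 cells carrying ER-alpha-UAS-bla reporter stimulated with 17beta-estradiol; nearly all actives have a fitted effect of over 45% in size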)
[15] = molecular target: Androgen receptor (Homo sapiens) (UniProt P10275); experiment: qHTS assay to identify small molecule antagonists of the androgen receptor (AR) signaling pathway (AID 743035; active = well fitted inhibition curve with a large enough effect in the signal ratio in the repeat runs, not every such curve was filed as active; the % refers to the signal ratio; also: potency is read from the fitted curve at half-maximal effect)
Procedure, shortened: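 Cell line: GeneBLAzer AR-UAS-bla GripTite (HEK293). Stimulus: R1881 added after compound. Exposure: 16 h, 37C, 5% CO2. Readout: LiveBLAzer B/G FRET fluorescence after 2 h at room temperature.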

[16] = molecular target: Androgen receptor (Homo sapiens) (UniProt P10275); experiment: qHTS assay to identify small molecule agonists of the androgen receptor (AR) signaling pathway (AID 743036; active = well fitted activation curve with a large enough effect in the signal ratio in the repeat runs, with a control signal flat, not every such curve was filed as active; the % refers to the signal ratio)
Procedure, shortened: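 HEK293 cells stably carrying a UAS-driven beta-lactamase reporter (GeneBLAzer AR-UAS-bla-GripTite) were plated at 2,000 cells/well, rested 4 h at 37C, then exposed to compounds in DMSO for 16 h. LiveBLAzer B/G FRET substrate was added for 2 h at room temperature; fluorescence read.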

[17] = molecular target: Androgen receptor (Homo sapiens) (UniProt P10275); experiment: qHTS assay to identify small molecule agonists of the androgen receptor (AR) signaling pathway using the MDA cell line (AID 743040; also: nearly all actives have a fitted effect of over 20% in size); conditions: MDA-kb2 AR-luc cells, MMTV luciferase, 16 h; activity change: at 70.3 µM (top of the series), stronger effect = higher value
Procedure, shortened: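 Human breast carcinoma MDA-kb2 reporter cells (MMTV-luc, AR/GR elements) were treated for 16 h at 37C in 0% CO2 following a 5 h settling period. Signal was quantified by ONE-Glo luminescence.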

[18] = molecular target: Androgen receptor (Homo sapiens) (UniProt P10275); experiment: qHTS assay to identify small molecule antagonists of the androgen receptor (AR) signaling pathway using the MDA cell line (AID 743042; also: potency is read from the fitted curve at half-maximal effect; nearly all actives have a fitted effect of over 55% in size)
Procedure, shortened: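 MDA-kb2 breast carcinoma cells carrying MMTV-luciferase (AR/GR responsive) were co-treated with compounds and the agonist R1881 for 16 h at 37C. Inhibition read as ONE-Glo luminescence; CellTiter-Fluor fluorescence measured in parallel for cytotoxicity.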

[19] = qHTS assay for identifying genotoxic compounds that show differential cytotoxicity against isogenic chicken DT40 cell lines with known DNA damage response pathways - Rad54/Ku70 mutant cell line (AID 743015); also: nearly all actives have a fitted effect of over 60% in size; also: potency is read from the fitted curve at half-maximal effect

Chain of Androgen receptor (Homo sapiens) (P10275 whole entry, looked up): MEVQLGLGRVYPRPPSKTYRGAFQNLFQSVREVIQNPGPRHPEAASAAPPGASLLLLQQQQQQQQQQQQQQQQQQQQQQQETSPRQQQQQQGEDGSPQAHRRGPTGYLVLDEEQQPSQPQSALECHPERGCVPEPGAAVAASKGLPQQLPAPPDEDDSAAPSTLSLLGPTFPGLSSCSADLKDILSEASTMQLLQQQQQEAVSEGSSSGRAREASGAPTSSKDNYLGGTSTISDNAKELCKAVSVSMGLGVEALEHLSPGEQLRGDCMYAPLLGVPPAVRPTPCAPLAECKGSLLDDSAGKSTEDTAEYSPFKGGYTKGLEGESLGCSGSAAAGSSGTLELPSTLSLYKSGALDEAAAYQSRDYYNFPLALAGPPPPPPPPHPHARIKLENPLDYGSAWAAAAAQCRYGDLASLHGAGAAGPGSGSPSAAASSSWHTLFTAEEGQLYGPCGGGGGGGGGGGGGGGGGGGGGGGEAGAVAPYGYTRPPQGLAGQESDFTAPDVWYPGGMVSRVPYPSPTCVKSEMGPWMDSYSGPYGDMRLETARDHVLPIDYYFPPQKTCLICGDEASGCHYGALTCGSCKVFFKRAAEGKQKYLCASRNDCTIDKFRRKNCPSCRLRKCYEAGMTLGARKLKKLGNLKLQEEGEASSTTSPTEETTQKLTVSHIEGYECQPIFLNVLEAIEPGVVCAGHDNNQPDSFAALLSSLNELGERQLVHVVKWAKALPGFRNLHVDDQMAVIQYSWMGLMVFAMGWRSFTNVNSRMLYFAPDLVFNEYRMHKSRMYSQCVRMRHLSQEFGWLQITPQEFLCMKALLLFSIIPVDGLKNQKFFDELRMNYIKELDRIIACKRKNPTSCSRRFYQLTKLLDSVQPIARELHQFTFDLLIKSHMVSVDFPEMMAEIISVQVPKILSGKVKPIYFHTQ
Chain of Aromatase (Homo sapiens) (P11511 whole entry, looked up): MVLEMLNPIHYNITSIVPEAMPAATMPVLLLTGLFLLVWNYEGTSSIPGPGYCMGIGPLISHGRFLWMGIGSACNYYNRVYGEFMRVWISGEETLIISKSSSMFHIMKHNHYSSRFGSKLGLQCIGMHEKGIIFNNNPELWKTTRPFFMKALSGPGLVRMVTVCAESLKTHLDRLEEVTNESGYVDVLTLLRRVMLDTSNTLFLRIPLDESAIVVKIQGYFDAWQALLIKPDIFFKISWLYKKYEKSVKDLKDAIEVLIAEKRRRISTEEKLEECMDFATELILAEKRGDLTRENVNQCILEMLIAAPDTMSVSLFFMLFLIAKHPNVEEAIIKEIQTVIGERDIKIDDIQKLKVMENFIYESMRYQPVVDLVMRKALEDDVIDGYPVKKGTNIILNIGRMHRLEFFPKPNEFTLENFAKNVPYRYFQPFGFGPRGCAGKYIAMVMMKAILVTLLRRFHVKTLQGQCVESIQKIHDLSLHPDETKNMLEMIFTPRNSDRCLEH
Chain of Estrogen receptor (Homo sapiens) (P03372 whole entry, looked up): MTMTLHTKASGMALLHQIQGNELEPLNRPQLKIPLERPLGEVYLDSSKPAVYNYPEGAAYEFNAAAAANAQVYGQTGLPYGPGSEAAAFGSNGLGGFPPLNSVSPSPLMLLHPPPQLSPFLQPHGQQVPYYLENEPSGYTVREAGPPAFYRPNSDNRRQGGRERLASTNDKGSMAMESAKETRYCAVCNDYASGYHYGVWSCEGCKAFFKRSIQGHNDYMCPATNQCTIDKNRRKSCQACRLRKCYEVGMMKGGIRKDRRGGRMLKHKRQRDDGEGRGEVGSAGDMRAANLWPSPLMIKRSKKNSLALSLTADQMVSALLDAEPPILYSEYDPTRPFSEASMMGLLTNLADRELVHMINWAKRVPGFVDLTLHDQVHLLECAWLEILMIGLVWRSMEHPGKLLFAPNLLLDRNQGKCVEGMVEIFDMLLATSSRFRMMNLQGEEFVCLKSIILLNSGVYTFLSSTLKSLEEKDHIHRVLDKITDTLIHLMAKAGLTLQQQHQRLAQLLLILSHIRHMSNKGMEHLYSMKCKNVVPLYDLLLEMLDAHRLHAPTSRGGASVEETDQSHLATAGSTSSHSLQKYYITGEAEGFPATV

## CCCCOCCOP(=O)(OCCOCCCC)OCCOCCCC
[1]
  Potency: 54.5 µM (active)
[2]
  Potency: inactive
[3]
  Potency: inactive
[4]
  Potency: 24.4 µM (active) and 19.3 µM (active)
[5]
  Potency: inactive
[6]
  Potency: inactive
[7]
  Potency: inactive
[8]
  Potency: inactive
[9]
  Potency: inactive
[10]
  Potency: inactive
[11]
  Potency: inactive

## O=S(=O)(Oc1ccc(Cl)cc1)c1ccc(Cl)cc1
[12]
  Potency: inactive
[1]
  Potency: inactive
[2]
  Potency: inactive
[3]
  Potency: inactive
[13]
  Potency: inactive
[4]
  Potency: inactive
[5]
  Potency: inactive
[6]
  Potency: inactive
[14]
  Potency: inactive
[7]
  Potency: inactive
[8]
  Potency: inactive
[9]
  Potency: inactive
[10]
  Potency: inactive
[11]
  Potency: inactive

## CCc1cccc(CC)c1N(COC)C(=O)CCl
[12]
  Potency: 19.3 µM (active)
[1]
  Potency: 5.91 µM (active) and 5.45 µM (active)
[2]
  Potency: inactive
[15]
  Potency: 26.7 µM (active) and 38.9 µM (active)
[16]
  Potency: inactive
[17]
  Potency: inactive
[3]
  Potency: inactive
[18]
  Potency: 61.1 µM (active)
[13]
  Potency: inactive
[4]
  Potency: 54.5 µM (active)
[5]
  Potency: inactive
[14]
  Potency: inactive
[7]
  Potency: inactive
[8]
  Potency: inactive
[9]
  Potency: inactive
[10]
  Potency: inactive
[11]
  Potency: 61.1 µM (active)

## c1nc[nH]n1
[12]
  Potency: inactive
[1]
  Potency: inactive
[2]
  Potency: inactive
[3]
  Potency: inactive
[13]
  Potency: inactive
[6]
  Potency: inactive
[14]
  Potency: inactive
[7]
  Potency: inactive
[8]
  Potency: inactive
[9]
  Potency: inactive
[10]
  Potency: inactive
[11]
  Potency: inactive

## O=C(NC(=O)c1c(F)cccc1F)Nc1ccc(Cl)cc1
[12]
  Potency: inactive
[1]
  Potency: inactive
[19]
  Potency: inactive
[2]
  Potency: inactive
[3]
  Potency: inactive
[13]
  Potency: inactive
[4]
  Potency: inactive
[5]
  Potency: inactive
[6]
  Potency: inactive
[14]
  Potency: inactive
[7]
  Potency: inactive
[8]
  Potency: inactive and 2.43 µM (active)
[10]
  Potency: inactive
[11]
  Potency: inactive

## NNC(N)=S
[12]
  Potency: 28.4 µM (active)
[1]
  Potency: 20.1 µM (active)
[19]
  Potency: 28.4 µM (active)
[2]
  Potency: 14.3 µM (active)
[13]
  Potency: inactive
[4]
  Potency: inactive
[5]
  Potency: inactive
[6]
  Potency: inactive
[7]
  Potency: inactive
[8]
  Potency: inactive
[9]
  Potency: inactive
[10]
  Potency: inactive
[11]
  Potency: 50.4 µM (active) and inactive
